PubChem BioAssay (NCATS)
“And” between values parts separate entries of the source, which are not always exact repeats. Equal entries are not always repeated. Records with an inconclusive call do not appear. Where a structure was tested more than once in an assay, its records may differ in their call. The source made the active and inactive calls. Unless noted, calls follow the shape of the dose curve; as a rule, active = well fitted curve in the direction sought with a large enough effect; inconclusive = small, poorly fitted or top-dose-only effect, or another doubt; inactive = no such curve, though single readings can be large; an effect the other way counts as inactive or inconclusive.

Experiments:
[1] = Counterscreen qHTS for small molecule stabilizers of the endoplasmic reticulum resident proteome: GLuc-NoTag assay (AID 1508627); also: potency is read from the fitted curve at half-maximal effect;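 as to activity change, negative = inhibition: SH-SY5Y cells given compound then 100 nM thapsigargin to empty ER calcium; 0% = thapsigargin alone and -100% = DMSO vehicle control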
How it was run: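 Luminescence of Gaussia luciferase secreted into the medium (coelenterazine, 0.07x final, unlysed cells) was the read-out. Human SH-SY5Y neuroblastoma cells constitutively secreting untagged GLuc received compound for 19 h, then 100 nM thapsigargin for 4 h.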

[2] = Confirmatory qHTS for small molecule stabilizers of the endoplasmic reticulum resident proteome: Secreted ER Calcium Modulated Protein (SERCaMP) assay (AID 1508628); also: nearly all actives have a fitted effect of over 40% in size; also: potency is read from the fitted curve at half-maximal effect
How it was run: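 We seeded SH-SY5Y-GLuc-SERCaMP cells, added compounds (three concentrations in the primary run, eleven up to 76.6 uM in confirmation), incubated 16 h, depleted ER calcium with thapsigargin, and read luciferase 4 h later.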

[3] = Cell Viability qHTS for small molecule stabilizers of the endoplasmic reticulum resident proteome (AID 1508629); details: cell viability counter-screen, 100 nM thapsigargin for final 4 h;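 also: compound exposure about 46 h in total before the viability read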; also: potency is read from the fitted curve at half-maximal effect;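 as to max response: human SH-SY5Y neuroblastoma cells carrying the GLuc-SERCaMP reporter; % is scaled to controls: 0 for no effect and ±100 for the full control effect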
[4] = Primary qHTS for small molecule stabilizers of the endoplasmic reticulum resident proteome: Secreted ER Calcium Modulated Protein (SERCaMP) assay (AID 1508630); also: % is scaled to controls: 0 for no effect and ±100 for the full control effect
How it was run: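 GLuc-SERCaMP-expressing SH-SY5Y cells, pretreated 16 h with compound, are challenged with thapsigargin to empty ER calcium stores; after 4 h, coelenterazine is added directly to the medium and luminescence is imaged.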

[5] = molecular target: Cytochrome P450 2D6 (Homo sapiens) (UniProt P10635); assay: Cytochrome P450 family 2 subfamily D member 6 (CYP2D6) small molecule antagonists: luciferase biochemical (cell-free) qHTS assay (AID 1645840; active = well fitted curve in the direction sought with a large enough effect in the repeat runs; an effect the other way counts as inactive or inconclusive; also: nearly all actives have a fitted effect of over 55% in size; also: potency is read from the fitted curve at half-maximal effect)
How it was run: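 P450-Glo luminescent screen: recombinant CYP2D6 enzyme–proluciferin substrate mix preincubated with compound 10 min at room temperature, then NADPH regeneration added for 1 h at room temperature. Detection reagent added for 20 min; luciferin light read as relative luminescence units.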

[6] = molecular target: Cytochrome P450 2C9 (Homo sapiens) (UniProt P11712); assay: Cytochrome P450 family 2 subfamily C member 9 (CYP2C9) small molecule antagonists: luciferase biochemical (cell-free) qHTS assay (AID 1645842; active = well fitted curve in the direction sought with a large enough effect in the repeat runs; an effect the other way counts as inactive or inconclusive; also: nearly all actives have a fitted effect of over 55% in size; also: potency is read from the fitted curve at half-maximal effect; as to activity change, negative = inhibition: % is scaled to controls: 0 for no effect and ±100 for the full control effect)
How it was run: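 Luminescence, after 20 min with luciferin detection reagent, reflected CYP2C9 turnover during a 1 h NADPH-driven reaction at 37C. Enzyme-substrate mix contained 0.4% bovine serum albumin and was preincubated with compound 10 min at room temperature.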

[7] = Cytotoxicity counterscreen for inhibitors of SARS-CoV-2 cell entry (AID 1645845; calls by dose curve; also: nearly all actives have a fitted effect of over 50% in size)
How it was run: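 48 h compound treatment (after 1 h preincubation), HEK293-ACE2 cells, 37 C/5% CO2; ATP luminescence endpoint; normalized to cell wells and media blanks.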

[8] = Primary qHTS to identify inhibitors of SARS-CoV-2 cell entry (AID 1645846; calls by dose curve; also: nearly all actives have a fitted effect of over 45% in size; also: potency is read from the fitted curve at half-maximal effect); details: activity change, negative = inhibition: at 57.1 µM (top of the series) unless noted
How it was run: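 Entry measured by luciferase signal 48 h after adding SARS-CoV-2-S pseudotyped MLV particles to HEK293-ACE2 cells preincubated 1 h with compounds. Normalisation: bald particles and spike particles.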

[9] = Primary qHTS for inhibitors of nuclear receptor binding SET domain protein 2 (NSD2) in an isogenic RCH-ACV NSD2 p.E1099K mutant (9B) (AID 1645876); also: nearly all actives have a fitted effect of over 70% in size; also: potency is read from the fitted curve at half-maximal effect; as to activity change, negative = viability loss: % is scaled to controls: 0 for no effect and ±100 for the full control effect
[10] = A High-Content qHTS Against Drug Library for the Identification of Small Molecules that Inhibit DYT1 Early Onset Primary Dystonia-Associated Cell Pathology (AID 1645839; calls by dose curve)
How it was run: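 In this high-content image screen, delE TorsinA mislocalization in inducible Flp-In 293 cells is scored as %pathology, with cell count serving as the counterscreen. Compound exposure lasts 48 h under tetracycline induction in reduced-serum medium.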

Papain (Carica papaya) = Papain (Carica papaya) (UniProt P00784); assay: Primary qHTS assay for inhibitors of the protease papain (AID 1645873);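 also: papain turnover of Z-FR-AMC read as the AMC fluorescence gain over 10 min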; also: potency is read from the fitted curve at half-maximal effect
[11] = Primary qHTS for inhibitors of nuclear receptor binding SET domain protein 2 (NSD2) in an RCH-ACV wild type WT cells (2C) (AID 1645877); also: nearly all actives have a fitted effect of over 70% in size; also: potency is read from the fitted curve at half-maximal effect
[12] = molecular target: Cytochrome P450 3A4 (Homo sapiens) (UniProt P08684); assay: Cytochrome P450 family 3 subfamily A member 4 (CYP3A4) small molecule antagonists: luciferase qHTS assay (AID 1645841; active = well fitted curve in the direction sought with a large enough effect in the repeat runs; an effect the other way counts as inactive or inconclusive; also: nearly all actives have a fitted effect of over 45% in size)
How it was run: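 Luminescent CYP3A4 activity readout: compounds plus enzyme-substrate mix 10 min at room temperature, reaction started with NADPH regenerating system for 1 h, stopped with detection reagent, read after 20 min. Ketoconazole served as control.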

Sequence of Cytochrome P450 2D6 (Homo sapiens) (P10635 whole entry, looked up): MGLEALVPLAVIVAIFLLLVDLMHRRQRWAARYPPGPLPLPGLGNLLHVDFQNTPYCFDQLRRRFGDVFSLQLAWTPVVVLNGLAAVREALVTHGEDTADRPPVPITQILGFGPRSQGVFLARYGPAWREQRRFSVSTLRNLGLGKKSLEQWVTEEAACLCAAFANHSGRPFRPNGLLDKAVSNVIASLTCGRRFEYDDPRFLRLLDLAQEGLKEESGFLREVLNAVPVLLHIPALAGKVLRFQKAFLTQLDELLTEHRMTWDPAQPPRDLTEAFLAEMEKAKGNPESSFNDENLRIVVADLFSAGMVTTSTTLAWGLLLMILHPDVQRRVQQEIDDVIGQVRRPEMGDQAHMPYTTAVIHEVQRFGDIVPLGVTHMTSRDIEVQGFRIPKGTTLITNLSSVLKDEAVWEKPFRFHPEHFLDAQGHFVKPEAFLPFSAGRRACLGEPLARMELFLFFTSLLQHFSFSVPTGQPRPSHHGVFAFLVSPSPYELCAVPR
Sequence of Papain (Carica papaya) (P00784 whole entry, looked up, the tested form may be a part): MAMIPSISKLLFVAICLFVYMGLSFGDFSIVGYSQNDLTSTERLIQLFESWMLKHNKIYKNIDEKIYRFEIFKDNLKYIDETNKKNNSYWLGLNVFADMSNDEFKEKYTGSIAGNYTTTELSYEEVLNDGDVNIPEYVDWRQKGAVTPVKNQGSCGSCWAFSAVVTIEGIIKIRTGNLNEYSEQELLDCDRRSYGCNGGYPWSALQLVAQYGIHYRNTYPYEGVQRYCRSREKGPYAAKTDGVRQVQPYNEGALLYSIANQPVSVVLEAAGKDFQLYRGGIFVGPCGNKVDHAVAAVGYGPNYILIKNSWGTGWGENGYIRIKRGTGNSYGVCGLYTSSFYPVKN
Sequence of Cytochrome P450 2C9 (Homo sapiens) (P11712 whole entry, looked up): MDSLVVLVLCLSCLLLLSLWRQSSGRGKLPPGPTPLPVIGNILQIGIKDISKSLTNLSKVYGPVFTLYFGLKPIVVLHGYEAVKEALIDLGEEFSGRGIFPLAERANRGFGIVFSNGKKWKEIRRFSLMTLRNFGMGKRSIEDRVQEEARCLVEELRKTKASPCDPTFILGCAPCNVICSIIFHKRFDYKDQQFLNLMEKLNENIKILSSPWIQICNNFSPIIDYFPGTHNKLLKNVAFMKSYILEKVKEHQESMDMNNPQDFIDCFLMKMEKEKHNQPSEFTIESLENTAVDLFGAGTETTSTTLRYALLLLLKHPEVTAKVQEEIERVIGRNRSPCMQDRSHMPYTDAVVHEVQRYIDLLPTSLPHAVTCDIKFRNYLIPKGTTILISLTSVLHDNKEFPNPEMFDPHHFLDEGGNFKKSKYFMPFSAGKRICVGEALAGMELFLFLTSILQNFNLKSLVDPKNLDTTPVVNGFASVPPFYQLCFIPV
Sequence of Cytochrome P450 3A4 (Homo sapiens) (P08684 whole entry, looked up): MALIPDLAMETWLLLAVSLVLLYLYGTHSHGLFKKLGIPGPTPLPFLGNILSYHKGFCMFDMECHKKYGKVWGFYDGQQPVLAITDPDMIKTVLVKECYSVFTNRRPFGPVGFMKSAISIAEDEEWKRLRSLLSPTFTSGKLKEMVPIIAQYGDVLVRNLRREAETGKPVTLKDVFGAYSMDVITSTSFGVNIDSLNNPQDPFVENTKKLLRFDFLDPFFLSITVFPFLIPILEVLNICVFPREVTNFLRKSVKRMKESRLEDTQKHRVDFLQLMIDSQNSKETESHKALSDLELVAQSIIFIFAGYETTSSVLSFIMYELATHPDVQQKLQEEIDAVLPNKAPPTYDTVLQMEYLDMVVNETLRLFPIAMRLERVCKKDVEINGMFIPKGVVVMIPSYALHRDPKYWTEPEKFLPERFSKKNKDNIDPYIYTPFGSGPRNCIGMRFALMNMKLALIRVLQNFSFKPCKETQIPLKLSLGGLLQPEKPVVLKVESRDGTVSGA

CC(C)CC(N(C)C)C1(c2ccc(Cl)cc2)CCC1 (centres undefined)
active: Potency [5] 4.36 µM
2.03%: activity change, negative = inhibition [8]
inactive: Potency [1] | Potency [2] | max response [3] 6.57% | outcome [4] | Potency [6] | Potency [7] | Potency [9]

N[C@@H]1C[C@H]1c1ccccc1
active: Potency [6] 21.9 µM
inactive: outcome [4] | Potency [10] | Potency [7] | Potency [9]

Fc1ccc(C(OCCN2CCN(CCCc3ccccc3)CC2)c2ccc(F)cc2)cc1
inactive: outcome [4] | Potency (Papain (Carica papaya))
active: Potency [1] 44.7 µM | Potency [8] 17.8 µM | Potency [9] 6.68 µM and 11.8 µM | Potency [11] 5.96 µM and 9.34 µM

FC(F)(F)c1cccc(C2=CCN(CCc3ccc4ccccc4c3)CC2)c1
active: Potency [5] 0.0098 µM
inactive: outcome [4] | Potency [10] | Potency [6] | Potency [7] | Potency [9] | Potency [11]

COc1ccc(C(CN(C)C)C2(O)CCCCC2)cc1 (centres undefined)
inactive: outcome [4] | Potency [10] | Potency [6] | Potency [7] | Potency [8] | Potency (Papain (Carica papaya)) | Potency [9] | Potency [11]

CNC(=O)N1N=C(c2ccc(N)cc2)c2cc3c(cc2CC1C)OCO3 (centres undefined)
active: Potency [6] 1.51 µM | Potency [9] 3.65 µM | Potency [11] 2.05 µM
inactive: outcome [4] | Potency [5]

CCN(CC)C(=O)N[C@@H]1C=C2c3cccc4[nH]cc(c34)C[C@@H]2N(C)C1
inactive: outcome [4] | Potency [10] | Potency [7] | Potency [9]
3.33%: activity change, negative = inhibition [8]

CC(=O)[C@H]1CC[C@H]2[C@@H]3CC[C@H]4C[C@](C)(O)CC[C@]4(C)[C@H]3CC[C@]12C
active: Potency [5] 1.23 µM
inactive: outcome [4] | Potency [6] | Potency (Papain (Carica papaya)) | Potency [9] | Potency [11]

Cc1sc2c(c1C)C(c1ccc(Cl)cc1)=N[C@@H](CC(=O)OC(C)(C)C)c1nnc(C)n1-2
inactive: outcome [4] | Potency [5] | Potency [7]
-18.3%: activity change, negative = inhibition [8]
active: Potency [6] 10.7 µM | Potency [9] 0.372 µM | Potency [11] 0.263 µM

CCC1(C2=NCCN2)Cc2ccccc2O1 (centres undefined)
inactive: outcome [4] | Potency [6] | Potency (Papain (Carica papaya))

O=C1NCN(c2ccccc2)C12CCN(CC1COc3ccccc3O1)CC2 (centres undefined)
inactive: outcome [4] | Potency [10] | Potency (Papain (Carica papaya)) | Potency [9] | Potency [11]
active: Potency [5] 0.0245 µM | Potency [6] 6.17 µM

NCC1(CC(=O)O)CCCCC1
1.13%: activity change, negative = inhibition [8]
inactive: outcome [4] | Potency [5] | Potency [6] | Potency [7] | Potency (Papain (Carica papaya)) | Potency [9] | Potency [11]

CNCC(O)c1ccc(O)cc1 (centres undefined)
-17.4%: activity change, negative = inhibition [8]
inactive: outcome [4] | Potency [5] | Potency [6] | Potency [7] | Potency (Papain (Carica papaya)) | Potency [9] | Potency [11]

CCCN1CCC[C@@H]2Cc3nc(N)ncc3C[C@H]21
inactive: outcome [4] | Potency [10] | Potency [6] | Potency (Papain (Carica papaya)) | Potency [9] | Potency [11]
active: Potency [5] 9.77 µM

C[C@@H]1O[C@@H](O[C@H]2C[C@@H](O)[C@]3(CO)[C@H]4[C@H](O)C[C@]5(C)[C@@H](C6=CC(=O)OC6)CC[C@]5(O)[C@@H]4CC[C@]3(O)C2)[C@H](O)[C@H](O)[C@H]1O
-97.3% and -94.1%: activity change, negative = inhibition [8]
inactive: outcome [4] | Potency [5] | Potency [6] | Potency (Papain (Carica papaya))
active: Potency [9] 29.9 nM and 50.2 nM and 41.7 nM | Potency [11] 37.6 nM and 100 nM and 66.1 nM

NCC(O)c1ccc(O)cc1 (centres undefined)
inactive: outcome [4] | Potency [5] | Potency [6] | Potency [7] | Potency [8] | Potency (Papain (Carica papaya))

CCC(COC(=O)c1cc(OC)c(OC)c(OC)c1)(c1ccccc1)N(C)C (centres undefined)
inactive: outcome [4] | Potency [7] | Potency [9] | Potency [11]
active: Potency [5] 0.389 µM | Potency [6] 13.8 µM

Clc1cccc(N2CCNCC2)c1
inactive: outcome [4] | Potency [6] | Potency [9] | Potency [11]
active: Potency [5] 8.71 µM

Cn1c(CCCC(=O)O)nc2cc(N(CCCl)CCCl)ccc21
active: Potency (Papain (Carica papaya)) 25.1 µM
inactive: outcome [4] | Potency [10] | Potency [5] | Potency [6]

CCC(C(N)=O)N1CCCC1=O (centres undefined)
-16.2%: activity change, negative = inhibition [8]
inactive: outcome [4] | Potency [10] | Potency [5] | Potency [6] | Potency [7] | Potency [9] | Potency [11]

Oc1cccc2cccnc12
-23.4%: activity change, negative = inhibition [8]
34.4 µM (active) and inactive: Potency [11]
15.4 µM (active) and inactive: Potency [9]
active: Potency [3] 20 µM
inactive: outcome [4] | Potency [5] | outcome [12] | Potency [7]

NCC(CC(=O)O)c1ccc(Cl)cc1 (centres undefined)
0.754% [at 0.702 µM]: activity change, negative = inhibition [8]
inactive: outcome [4] | % pathology change, negative = correction [10] 14.6% [at 0.369 µM] | activity change, negative = inhibition [5] 14.3% [at 0.91 µM] | activity change, negative = inhibition [6] 15.7% [at 0.91 µM] | Potency (Papain (Carica papaya)) | activity change, negative = viability loss [9] 3.1% [at 0.588 µM] | activity change, negative = cell killing [11] -19.2% [at 0.588 µM]

CC[C@@H](CO)NC(=O)[C@@H]1C=C2c3cccc4[nH]cc(c34)C[C@H]2N(C)C1
-4.87%: activity change, negative = inhibition [8]
inactive: outcome [4] | Potency [10] | Potency [6] | Potency [7] | Potency [9] | Potency [11]

CCC(=O)C(CC(C)N(C)C)(c1ccccc1)c1ccccc1 (centres undefined)
inactive: Potency [1] | Potency [6]
active: Potency [2] 35.5 µM | Potency [5] 0.898 µM | Potency [9] 34.7 µM | Potency [11] 30.9 µM

CN1CCN(C(=O)O[C@H]2c3nccnc3C(=O)N2c2ccc(Cl)cn2)CC1
inactive: outcome [4] | Potency [10] | Potency [6] | Potency [7] | Potency [8] | Potency [9] | Potency [11]
